Data as given in PubChem BioAssay AID1159580 (chemical genetic matrix, 2015).
Screen size: about 5,500 compounds; about 2,000 (36%) were called active. Another 18% or so got no clear call; they are omitted. Rule as the data show it: active = normalized growth mostly below about 0.91 (no sharp cut-off); inconclusive = no clear call, values can overlap the other calls; inactive = mostly above about 0.92. The list shows a part of the results.

Assay: chemical genetic growth profiling, strain panel (AID 1159580);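 also: tested at 20 µM; growth read once vehicle control cultures reached saturation at 30 °C; 1 = growth at the plate median or of vehicle wells; lower values mean less growth of the strain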
Settings: growth OD

Measured: normalized growth

CCCCC1=NC2(CCCC2)C(=O)N1Cc1ccc(-c2ccccc2-c2nn[nH]n2)cc1
inactive: S. cerevisiae deletion strains, locus YKL009W, strain mrt4, active compounds read low 0.952 | S. cerevisiae deletion strains, locus YKL068W, active compounds read low 0.98 | S. cerevisiae deletion strains, locus YKL085W, strain MDH1 (second series), active compounds read low 0.986 | S. cerevisiae deletion strains, locus YKL085W, strain MDH1, active compounds read low 0.986 | S. cerevisiae deletion strains, locus YKL160W, strain elf1, active compounds read low 1.01 | S. cerevisiae deletion strains, locus YKL190W, strain CNB1, active compounds read low 0.986 | S. cerevisiae deletion strains, locus YKR001C, strain vps1, active compounds read low 0.996 | S. cerevisiae deletion strains, locus YKR026C, strain gcn3, active compounds read low 1.01 | S. cerevisiae deletion strains, locus YKR091W, strain srl3, active compounds read low 1.02 | S. cerevisiae deletion strains, locus YLL001W, strain dnm1, active compounds read low 1.01 | S. cerevisiae deletion strains, locus YLL026W, active compounds read low 1.02 | S. cerevisiae deletion strains, locus YLL041C, strain sdh2, active compounds read low 1.01 | S. cerevisiae deletion strains, locus YLR027C, strain aat2, active compounds read low 0.999 | S. cerevisiae deletion strains, locus YLR039C, strain RIC1, active compounds read low 0.969 | S. cerevisiae deletion strains, locus YLR058C, strain SHM2, active compounds read low 0.964 | S. cerevisiae deletion strains, locus YLR102C, strain apc9, active compounds read low 0.981 | S. cerevisiae deletion strains, locus YLR113W, strain HOG1, active compounds read low 1.02 | S. cerevisiae deletion strains, locus YLR221C, strain rsa3, active compounds read low 1.01 | S. cerevisiae deletion strains, locus YLR258W, strain gsy2, active compounds read low 1.02 | S. cerevisiae deletion strains, locus YLR262C, strain YPT6 (second series), active compounds read low 1.04 | S. cerevisiae deletion strains, locus YLR262C, strain YPT6, active compounds read low 0.947 | S. cerevisiae deletion strains, locus YLR268W, strain sec22, active compounds read low 1.09 | S. cerevisiae deletion strains, locus YLR320W, strain mms22, active compounds read low 1.02 | S. cerevisiae deletion strains, locus YLR330W, strain CHS5, active compounds read low 0.987 | S. cerevisiae deletion strains, locus YLR342W, strain FKS1 (second series), active compounds read low 0.96 | S. cerevisiae deletion strains, locus YLR342W, strain FKS1, active compounds read low 1.02 | S. cerevisiae deletion strains, locus YLR357W, strain rsc2, active compounds read low 1.01 | S. cerevisiae deletion strains, locus YLR370C, strain arc18, active compounds read low 1.01 | S. cerevisiae deletion strains, locus YLR371W, strain rom2, active compounds read low 0.972 | S. cerevisiae deletion strains, locus YLR384C, strain iki3, active compounds read low 1 | S. cerevisiae deletion strains, locus YLR418C, strain cdc73, active compounds read low 0.993 | S. cerevisiae deletion strains, locus YML016C, strain PPZ1, active compounds read low 0.984 | S. cerevisiae deletion strains, locus YML032C, strain rad52, active compounds read low 1.02 | S. cerevisiae deletion strains, locus YML120C, strain ndi1, active compounds read low 0.997 | S. cerevisiae deletion strains, locus YML124C, strain tub3, active compounds read low 0.977 | S. cerevisiae deletion strains, locus YMR058W, strain fet3, active compounds read low 1 | S. cerevisiae deletion strains, locus YMR078C, strain ctf18, active compounds read low 0.991 | S. cerevisiae deletion strains, locus YMR125W, strain sto1, active compounds read low 1.01 | S. cerevisiae deletion strains, locus YMR129W, active compounds read low 1.01 | S. cerevisiae deletion strains, locus YMR205C, strain PFK2, active compounds read low 1.03 | S. cerevisiae deletion strains, locus YMR223W, strain ubp8, active compounds read low 0.957 | S. cerevisiae deletion strains, locus YMR231W, strain pep5, active compounds read low 1.02 | S. cerevisiae deletion strains, locus YMR263W, strain SAP30, active compounds read low 0.998 | S. cerevisiae deletion strains, locus YMR307W, strain GAS1, active compounds read low 0.964 | S. cerevisiae deletion strains, locus YNL067W, strain RPL9B, active compounds read low 1.04 | S. cerevisiae deletion strains, locus YNL071W, strain lat1, active compounds read low 1 | S. cerevisiae deletion strains, locus YNL128W, strain TEP1, active compounds read low 0.968 | S. cerevisiae deletion strains, locus YNL153C, strain GIM3, active compounds read low 1.03 | S. cerevisiae deletion strains, locus YNL183C, strain NPR1, active compounds read low 0.966 | S. cerevisiae deletion strains, locus YNL209W, strain ssb2, active compounds read low 1.01 | S. cerevisiae deletion strains, locus YNL233W, strain BNI4, active compounds read low 1.04 | S. cerevisiae deletion strains, locus YNL248C, strain rpa49, active compounds read low 1.04 | S. cerevisiae deletion strains, locus YNL250W, strain rad50, active compounds read low 0.978 | S. cerevisiae deletion strains, locus YNL271C, strain bni1, active compounds read low 1 | S. cerevisiae deletion strains, locus YNL298W, strain CLA4, active compounds read low 0.971 | S. cerevisiae deletion strains, locus YNL307C, strain MCK1, active compounds read low 0.99 | S. cerevisiae deletion strains, locus YNL322C, strain KRE1 (second series), active compounds read low 1.03 | S. cerevisiae deletion strains, locus YNL322C, strain KRE1, active compounds read low 0.986 | S. cerevisiae deletion strains, locus YNR049C, strain mso1, active compounds read low 1 | S. cerevisiae deletion strains, locus YNR052C, strain pop2, active compounds read low 0.999 | S. cerevisiae deletion strains, locus YOL006C, strain TOP1, active compounds read low 1.1 | S. cerevisiae deletion strains, locus YOL012C, strain htz1 0.917 | S. cerevisiae deletion strains, locus YOL147C, strain pex11, active compounds read low 0.992 | S. cerevisiae deletion strains, locus YOR001W, strain rrp6, active compounds read low 1.01 | S. cerevisiae deletion strains, locus YOR061W, strain CKA2, active compounds read low 0.97 | S. cerevisiae deletion strains, locus YOR069W, strain VPS5, active compounds read low 0.991 | S. cerevisiae deletion strains, locus YOR070C, strain gyp1, active compounds read low 1.01 | S. cerevisiae deletion strains, locus YOR080W, strain dia2, active compounds read low 1 | S. cerevisiae deletion strains, locus YOR083W, strain WHI5, active compounds read low 1.03 | S. cerevisiae deletion strains, locus YOR106W, strain vam3, active compounds read low 1.02 | S. cerevisiae deletion strains, locus YOR136W, strain idh2, active compounds read low 0.967 | S. cerevisiae deletion strains, locus YOR144C, strain elg1, active compounds read low 0.987 | S. cerevisiae deletion strains, locus YOR184W, strain ser1, active compounds read low 0.979 | S. cerevisiae deletion strains, locus YOR231W, strain MKK1, active compounds read low 0.981 | S. cerevisiae deletion strains, locus YOR265W, strain rbl2, active compounds read low 1.01 | S. cerevisiae deletion strains, locus YOR270C, strain vph1, active compounds read low 1.08 | S. cerevisiae deletion strains, locus YOR290C, strain snf2, active compounds read low 1.01 | S. cerevisiae deletion strains, locus YOR316C, strain cot1, active compounds read low 0.984 | S. cerevisiae deletion strains, locus YPL051W, strain arl3, active compounds read low 0.984 | S. cerevisiae deletion strains, locus YPL055C, strain LGE1, active compounds read low 0.959 | S. cerevisiae deletion strains, locus YPL078C, strain atp4, active compounds read low 1.01 | S. cerevisiae deletion strains, locus YPL106C, strain sse1, active compounds read low 1.01 | S. cerevisiae deletion strains, locus YPL240C, strain hsp82, active compounds read low 1 | S. cerevisiae deletion strains, locus YPL241C, strain CIN2, active compounds read low 0.99 | S. cerevisiae deletion strains, locus YPL256C, strain CLN2, active compounds read low 0.985 | S. cerevisiae deletion strains, locus YPR119W, strain clb2, active compounds read low 0.986 | S. cerevisiae deletion strains, locus YPR141C, strain kar3, active compounds read low 0.971 | S. cerevisiae deletion strains, locus YPR163C, strain tif3, active compounds read low 0.995 | S. cerevisiae deletion strains, locus YPR167C, strain met16, active compounds read low 0.991 | S. cerevisiae deletion strains, strain wtn01, active compounds read low 1.02 | S. cerevisiae strains, strain wild type, active compounds read low 0.978
